# High-throughput results as filed in PubChem.
# Fh CTSL1 inh: cathepsin L1 inhibition, PFM18AAP counter-screen | 300,000 compounds, 0.49% hits | inhibition, % at 5.96 µM | recombinant F. hepatica cathepsin L1, Z-Leu-Arg-MCA fluorescence;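 active = inhibition above the mean of all tested compounds plus 3 SD, set per screening campaign, cut at about 17% in these data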;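 also: 0% = plate median of test compound wells and 100% = 1 µM Z-Phe-Ala-diazomethylketone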
# HGIII-sPLA2 inh: Inhibits HGIII-sPLA2 liposome hydrolysis, primary screen; AID 743126; 370,000 compounds, 0.56% hits; QFRET BODIPY PC-A2 liposome hydrolysis, fluorescence; Q9NZ20; inhibition, % at 12.2 µM;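 active = inhibition above mean plus 3 SD of compounds lying within the high and low control bounds, cut at about 19% in these data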;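 also: 0% = median of test compound wells and 100% = no enzyme DMSO wells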
# Target sequence (Q9NZ20 whole entry, looked up): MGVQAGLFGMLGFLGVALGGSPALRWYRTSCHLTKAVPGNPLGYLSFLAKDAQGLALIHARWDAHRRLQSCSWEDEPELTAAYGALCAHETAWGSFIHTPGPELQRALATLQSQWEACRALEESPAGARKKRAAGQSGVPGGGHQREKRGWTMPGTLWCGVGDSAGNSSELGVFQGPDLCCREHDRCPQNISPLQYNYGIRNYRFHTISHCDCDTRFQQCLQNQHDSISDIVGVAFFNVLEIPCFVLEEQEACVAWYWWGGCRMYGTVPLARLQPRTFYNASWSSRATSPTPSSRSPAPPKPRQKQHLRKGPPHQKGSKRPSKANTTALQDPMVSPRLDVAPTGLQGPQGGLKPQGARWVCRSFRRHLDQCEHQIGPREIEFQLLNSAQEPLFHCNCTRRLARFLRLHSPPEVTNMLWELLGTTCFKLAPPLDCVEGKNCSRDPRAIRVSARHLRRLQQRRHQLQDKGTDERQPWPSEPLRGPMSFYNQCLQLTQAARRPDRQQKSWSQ
# APOBEC3A inh: human APOBEC3A DNA deaminase inhibition | 330,000 compounds, 0.41% hits | P31941 | recombinant A3A, FAM/TAMRA ssDNA deamination fluorescence | inhibition, % at 20 µM | AID 493011;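 active = at least 40% inhibition at 20 µM here, with at most 30% in a related deaminase screen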;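 also: plate controls were A3A with DMSO for no effect and wells lacking A3A enzyme for full effect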
# APOBEC3G inh: blocks human APOBEC3G single-stranded DNA deamination; Q9HC16; inhibition, % at 20 µM; 330,000 compounds, 0.28% hits; recombinant A3G, ssDNA deamination FAM/TAMRA fluorescence;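 active = inhibition of at least 40% at 20 µM, with no more than 30% in the related APOBEC3A deaminase screen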;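 also: plate controls were DMSO wells with A3G for no effect and wells lacking A3G enzyme for full effect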
# NALP1 inh: inhibitors of NALP1 inflammasome in yeast | 280,000 compounds, 0.61% hits | inhibition, % at 10 µM | S. cerevisiae NALP1/ASC/caspase-1 growth, X-gal OD620, 72 h; in the data active = inhibition mostly above about 24%, no sharp cut-off; inactive = mostly below about 32%
# Starred values were filed as active, the others as inactive; / = no result shown. The list is not random: actives were taken first. Their share in the collection is about 2%.
SMILES,Fh CTSL1 inh,HGIII-sPLA2 inh,APOBEC3A inh,APOBEC3G inh,NALP1 inh
COC(=O)CN=Cc1c(C)[nH]n(-c2ccccc2)c1=O,3,1,-2,-7,2
CC(=O)Nc1sc2c(c1-c1nc3ccccc3s1)CCCN(C(C)C)C2,/,-9,/,/,/
COc1ccccc1OCCN1CSC(=S)N(C)C1,0,4,0,-1,108*
CSc1ccc(/C=C/C(=O)c2ccc(O)cc2)cc1,5,-18,7,0,59*
CCCCCCCCCCOC(=O)Cn1c(COc2ccc(Cl)cc2)[n+](C)c2ccccc21,4,-112,-3,-10,61*
Cc1ccccc1C(=O)N(C)[C@H]1C[C@H]2c3[nH]c4c(-c5ccc6c(c5)OCO6)cccc4c3CCN2C[C@H]1[C@H](C)O,/,-8,/,/,/
Nc1ccc2nc(-c3ccc(-c4nc5ccc(N)cc5[nH]4)cc3)[nH]c2c1,-2,19,12,14,5
COC(=O)c1c(NC(=O)CCl)sc(C(=O)N2CCOCC2)c1C,35*,8,-3,-11,3
CCCc1c(C(=O)N/N=C/c2ccc(OCc3ccccc3)c(OC)c2)nnn1-c1nonc1N,17*,2,0,1,4
COc1cccc(OC[C@@H](O)CN2CCC(C(O)(c3ccccc3)c3ccccc3)CC2)c1,/,-30,/,/,/
CCC(NC(=O)CCCN1C(=O)COc2ccc(C)cc21)c1ccccc1 (stereo not given),/,0,/,/,/
CC(=O)N1CCN(C2=NC(=O)/C(=C\c3cccs3)S2)CC1,-1,-1,-5,-8,-17
CC(C)C(=O)OCCCN1CCC2(CCC(c3ccccc3)CC2)C1=O (stereo not given),/,-3,/,/,/
COc1ccc(-n2c(SC/C=C/c3ccccc3)nnc2-c2cccs2)cc1,/,-6,/,/,/
COc1ccc(CCC(C)N(C)Cc2ccccc2)cc1 (stereo not given),1,2,-5,0,30*
O=[N+]([O-])c1ccccc1S(=O)(=O)N1CCC(c2cn3ccccc3n2)CC1,/,12,/,/,/
O=C(c1ccncc1)N1CC[C@H]2[C@H](CCCN2Cc2cc(F)cc(F)c2)C1,/,13,/,/,/
CCCN(CC1CC1)c1nc(C)nc2c1nnn2Cc1ccccc1,/,2,/,/,/
COC(=O)[C@]12C=CCN1[C@H](c1ccc(OC)c(OC)c1)c1c(c3ccccc3n1S(=O)(=O)c1ccc(C)cc1)C2,/,-1,/,/,/
CCOC(=O)CC[C@H]1CC[C@]2(CCCN(C(=O)c3ccno3)C2)O1,/,9,/,/,/
O=C(Cn1nc(-c2ccccc2)c2ccccc21)Oc1ccccc1,/,5,/,/,/
O=C1N=C(N2CCN(c3ccccc3)CC2)SC1Cc1ccccc1 (stereo not given),1,-10,-2,-8,40*
CN(C)CCC(c1ccc(Cl)cc1)c1ccccn1 (stereo not given),-2,-9,-1,-3,5
CCOC(=O)Cn1cc(CN2CCS(=O)(=O)N(Cc3ccc(F)cc3)C(C(=O)OC)C2)nn1 (stereo not given),/,12,/,/,/
CC1CCCC/C1=N\NC(=S)NCCc1ccccc1 (stereo not given),5,5,-2,-6,16
SMILES,Fh CTSL1 inh,HGIII-sPLA2 inh,APOBEC3A inh,APOBEC3G inh,NALP1 inh
CC(=O)N1CCc2cc(S(=O)(=O)CCC(=O)NCc3ccc4c(c3)OCO4)ccc21,18*,2,4,1,-6
COc1ccc(NC(=O)NC2CCN(S(=O)(=O)c3ccc(F)cc3)CC2)cc1OC,/,0,/,/,/
CN1C/C(=C/c2ccncc2)C(=O)/C(=C/c2ccncc2)C1,2,6,-2,-3,66*
O=C(CN(c1cccc([N+](=O)[O-])c1)S(=O)(=O)c1ccccc1)N(Cc1ccccc1)Cc1ccccc1,18*,-3,0,4,16
Cc1snc(SCC(=O)c2ccc(F)cc2)c1C#N,-2,-24,-3,-5,8
CC(C)c1cc(C(C)C)c(S(=O)(=O)N2CCC(c3cn4ccccc4n3)CC2)c(C(C)C)c1,/,-16,/,/,/
COC(=O)C(C)Sc1ncnc2c1nnn2-c1ccc(F)cc1 (stereo not given),-3,8,-3,-4,-3
Cc1nn(C(=O)CCC(=O)NCc2ccccc2Cl)c2ccccc12,20*,0,2,2,15
COc1cccc(C(=O)NNC2OC(CO)C(O)C2O)c1 (stereo not given),19*,3,-4,-4,10
COC(=O)[C@]12C[C@H](CC(=O)N3CCCCC3)C(=O)N(Cc3ccccc3)C1=C[C@H](COCc1ccccc1)O[C@@H]2C,/,-9,/,/,/
CCCCN(CC)CCNC(=O)CCC(=O)Nc1ccc2nc(N3CCN(C)CC3)cc(C)c2c1,1,12,1,-1,36*
CN(CCc1ccccn1)C(=O)CCC1CCCN(C(=O)c2cscn2)C1 (stereo not given),1,-5,0,-5,1
O=C(Nc1ccc(-c2nc3ccc(NC(=O)c4cccs4)cc3[nH]2)cc1)c1cccs1,7,-26,-3,-5,38
CN1CCN(C2=C(Cl)C(=O)C(c3cnc(N4CCCCC4)s3)=C(Cl)C2=O)CC1,-1,/,3,21,72*
Cc1ccc(Nc2nc(CSc3nnc(-c4cccnc4)n3-c3ccccc3C)cs2)cc1,47*,-19,-2,-10,11
COc1cc2c(cc1OC)C(c1cc(Br)ccc1F)N(C(=O)CCl)CC2 (stereo not given),89*,2,-2,-7,7
COC(=O)c1c(NC(=O)C(=O)NCCCN2CCOCC2)sc2c1CCC2,23*,6,-3,-5,7
CCCn1c(=O)c2ccccc2n2c(SCC(=O)c3ccccc3)nnc12,-3,-10,-6,0,10
Cn1ccnc1C(=O)O[C@@H]1CCC[C@@]2(C(=O)N(Cc3ccccc3)c3ccccc32)[C@H]1NC(=O)CCc1ccccc1,/,8,/,/,/
Cc1ccc(-c2csc(NC(=O)c3ccc(Br)cc3)c2C(=O)O)cc1,-2,3,-3,-5,61*
COCCCNc1nc(-c2ccc(Cl)cc2)nc2ccccc12,5,-20,-3,11,36*
O=C(NCc1ccc(Cl)cc1)O[C@H]1CC[C@@]23CCCN2C(=O)CCC[C@H]3C1,/,-3,/,/,/
CC(C)CNS(=O)(=O)/C=C/c1ccc(F)cc1CNC(=O)OC(C)(C)C,/,-2,/,/,/
O=C(O)CN(c1ccccn1)S(=O)(=O)c1ccccc1,-7,5,-3,-9,43*
C[C@H]1COc2cc(N3CCCC3)ccc2S(=O)(=O)N1,/,-1,/,/,/
O=c1[nH]c(N/N=C\c2ccc3c(c2)OCO3)nc2ccccc12,5,0,1,-5,16
